According to PubChem BioAssay (Tox21):
A number with no mark means an inactive call. Inconclusive results are not listed. Where a call stands in place of a potency, no number is given. The source made the active and inactive calls. Unless noted, calls come from the whole dose curve; as a rule, active = well fitted curve in the direction sought with a large enough effect in the repeat runs; inconclusive = weak or mixed curves; inactive = no such curve, though single readings can be large; an effect the other way counts as inactive or inconclusive.

Legend:
[1] = qHTS assay for small molecules that induce genotoxicity in human embryonic kidney cells expressing luciferase-tagged ATAD5 (AID 651632); note: nearly all actives have a fitted effect of over 15% in size; note: potency is the fitted concentration of half-maximal effect
In short: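 Test compounds were delivered by pin tool onto HEK293T reporter cells (2,000/well) expressing ATAD5 fused to luciferase. After 16 hr at 37C, 5% CO2, Amplite was added for 30 min at room temperature and luminescence was measured.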

[2] = qHTS assay for small molecules that induce genotoxicity in human embryonic kidney cells expressing luciferase-tagged ATAD5 - cell viability (AID 651634; calls by dose curve; note: nearly all actives have a fitted effect of over 25% in size; note: potency is the fitted concentration of half-maximal effect)
In short: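 Quantitative high-throughput format. HEK293T cells expressing ATAD5 fused to luciferase were plated at 2,000 cells/well and treated 15.5 hr with compound versus DMSO. Viability was determined by fluorescent live-cell protease substrate, 30 min at 37C.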

[3] = qHTS assay to test for compound auto fluorescence at 590 nm (red) in HepG2 cells (AID 720674)
In short: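 HepG2 cells, 2,000 per well in MEM with 10% FBS, attached overnight at 37 C, then got 23 nL compound or DMSO. After 1 hr at 37 C, 5% CO2, red fluorescence was read at 540/590 nm against Rose Bengal sodium as reference.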

[4] = qHTS assay to test for compound auto fluorescence at 535 nm (green) in HepG2 cells (AID 720675)
[5] = qHTS assay to test for compound auto fluorescence at 590 nm (red) in HEK293 cells (AID 720679)
In short: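 Red channel, Ex/Em 540/590nm; signal expressed as equivalency to Rose Bengal sodium. HEK293, 2,000 cells/well, 10% dialyzed FBS; 23 nL compound pinned after 4-5 hr attachment; overnight 37C/5% CO2 before reading.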

[6] = qHTS assay to test for compound auto fluorescence at 460 nm (blue) in HEK293 cell free culture (AID 720681)
In short: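 Compounds were added to cell-free DMEM with 10% FBS and fluorescence read directly. The blue channel used 405 nm excitation and 460 nm emission, with triamterene as the reference fluorophore.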

[7] = qHTS assay to test for compound auto fluorescence at 535 nm (green) in HEK293 cell free culture (AID 720682)
In short: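 Using fluorescein as calibrant, autofluorescence was quantified at 485/535 nm in cell-free DMEM containing 10% FBS after pintool addition of compound or vehicle.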

[8] = qHTS assay to test for compound auto fluorescence at 590 nm (red) in HepG2 cell free culture (AID 720684)
In short: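 Rose Bengal sodium served as the reference for red signal. Test compounds were dispensed into serum-containing MEM (10% FBS) without cells, and plates were read at 540/590 nm.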

[9] = qHTS assay to test for compound auto fluorescence at 460 nm (blue) in HepG2 cell free culture (AID 720685)
In short: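 Cell-free plates of MEM plus 10% FBS received 23 nL compound or DMSO vehicle; blue-channel (405/460 nm) intensity scored against triamterene as reference fluorophore.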

[10] = qHTS assay to test for compound auto fluorescence at 535 nm (green) in HepG2 cell free culture (AID 720686)
[11] = qHTS assay to test for compound auto fluorescence at 460 nm (blue) in HepG2 cells (AID 720687)
In short: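 HepG2 cells in MEM with 10% FBS, attached overnight at 37 C, were exposed to compound or DMSO for 1 hr at 37 C, 5% CO2. Blue fluorescence was read at 405/460 nm, with triamterene as reference fluorophore.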

[12] = qHTS assay to identify small molecule antagonists of the estrogen receptor alpha (ER-alpha) signaling pathway - cell viability counter screen (AID 743074; calls by dose curve;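 note: HEK293 cells carrying ER-alpha-UAS-bla reporter stimulated with 17beta-estradiol; nearly all actives have a fitted effect of over 45% in size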; note: potency is the fitted concentration of half-maximal effect)
[13] = qHTS assay to identify small molecule antagonists of the estrogen receptor alpha (ER-alpha) signaling pathway using the BG1 cell line - cell viability counter screen (AID 743081);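 note: compound given together with 17beta-estradiol as the ER stimulus; series mostly up to about 70 µM; nearly all actives have a fitted effect of over 45% in size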
[14] = qHTS assay to identify aromatase inhibitors - cell viability counter screen (AID 743084);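 note: cells stimulated with testosterone during compound exposure; nearly all actives have a fitted effect of over 55% in size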; note: potency is the fitted concentration of half-maximal effect
[15] = target: Aryl hydrocarbon receptor (Homo sapiens) (UniProt P35869); test: qHTS assay to identify small molecule that activate the aryl hydrocarbon receptor (AhR) signaling pathway (AID 743085); note: nearly all actives have a fitted effect of over 15% in size; note: potency is the fitted concentration of half-maximal effect;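 for activation: HG2L7.5c1 human HepG2 liver cells with stably integrated DRE-driven firefly reporter; series mostly up to about 70 µM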
In short: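 Measured in HG2L7.5c1 cells: CellTiter-Fluor signal (30 min incubation, 37C) for viability, then luciferase luminescence (30 min, room temperature). Compound contact time was 24 h at 37C, following a 5 h pre-incubation.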

[16] = qHTS assay to identify small molecule that activate the aryl hydrocarbon receptor (AhR) signaling pathway - cell viability counter screen (AID 743086); note: nearly all actives have a fitted effect of over 45% in size; note: potency is the fitted concentration of half-maximal effect
In short: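 HepG2-AhR-luc (HG2L7.5c1) cells, 4000/well, treated 24 h at 37 C with compound; viability measured as CellTiter-Fluor fluorescence after 30 min in the same wells as the luciferase read.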

[17] = qHTS assay to identify small molecule phospholipidosis (PLD) inducers (AID 1259344; active = well fitted curve in the direction sought with a large enough effect; an effect the other way counts as inactive or inconclusive)
In short: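 Read-out is LipidTOX Red fluorescence (ex 595/em 615) imaged in HepG2 cells after 24 h compound exposure at 37 C, with Hoechst nuclear counterstain (ex 352/em 461) allowing per-cell normalisation.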

[18] = target: Nuclear receptor subfamily 1 group I member 2 (Rattus norvegicus) (UniProt Q9R1A7); test: Rat pregnane X receptor (rPXR) activation by small molecules, qHTS assay (AID 1346983); conditions: rPXR luciferase reporter cells, One-Glo luminescence, 24 h; max activation: active compounds read high; note: nearly all actives have a fitted effect of over 20% in size
In short: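 Cell-based rPXR activation assay: rPXR cells, 2,000 per well, rested 5hr at 37 C, then exposed to compounds in DMSO for 24 hr at 37 C. Luciferase activity read by One-Glo luminescence after 30 min at room temperature.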

[19] = target: Nuclear receptor subfamily 1 group I member 2 (Homo sapiens) (UniProt O75469); test: CYP3A4 induction through human pregnane X receptor (PXR) by small molecules, qHTS assay (AID 1346984); note: nearly all actives have a fitted effect of over 40% in size
In short: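 Human PXR activation is tracked via CYP3A4 promoter-luciferase in DPX-2 (HepG2) cells. Compounds treat cells for 24hr at 37C, and luminescence is read after One-Glo.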

Aromatase (Homo sapiens) = Aromatase (Homo sapiens) (UniProt P11511); test: qHTS assay to identify aromatase inhibitors (AID 743083); note: nearly all actives have a fitted effect of over 55% in size; note: potency is the fitted concentration of half-maximal effect
Chain of Aromatase (Homo sapiens) (P11511 whole entry, looked up): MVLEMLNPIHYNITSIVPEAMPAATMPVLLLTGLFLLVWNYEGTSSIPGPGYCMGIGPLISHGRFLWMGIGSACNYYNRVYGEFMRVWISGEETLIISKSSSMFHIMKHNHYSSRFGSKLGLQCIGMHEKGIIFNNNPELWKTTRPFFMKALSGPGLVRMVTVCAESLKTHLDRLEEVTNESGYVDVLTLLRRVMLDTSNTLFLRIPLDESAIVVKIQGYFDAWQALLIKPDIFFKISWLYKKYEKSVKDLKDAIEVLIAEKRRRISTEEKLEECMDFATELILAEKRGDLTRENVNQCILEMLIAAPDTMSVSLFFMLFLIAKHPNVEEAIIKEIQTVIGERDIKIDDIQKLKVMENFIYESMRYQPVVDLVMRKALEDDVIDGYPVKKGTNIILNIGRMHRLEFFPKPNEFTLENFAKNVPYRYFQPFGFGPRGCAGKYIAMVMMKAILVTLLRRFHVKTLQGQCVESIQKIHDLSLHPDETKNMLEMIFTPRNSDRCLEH

Chain of Aryl hydrocarbon receptor (Homo sapiens) (P35869 whole entry, looked up): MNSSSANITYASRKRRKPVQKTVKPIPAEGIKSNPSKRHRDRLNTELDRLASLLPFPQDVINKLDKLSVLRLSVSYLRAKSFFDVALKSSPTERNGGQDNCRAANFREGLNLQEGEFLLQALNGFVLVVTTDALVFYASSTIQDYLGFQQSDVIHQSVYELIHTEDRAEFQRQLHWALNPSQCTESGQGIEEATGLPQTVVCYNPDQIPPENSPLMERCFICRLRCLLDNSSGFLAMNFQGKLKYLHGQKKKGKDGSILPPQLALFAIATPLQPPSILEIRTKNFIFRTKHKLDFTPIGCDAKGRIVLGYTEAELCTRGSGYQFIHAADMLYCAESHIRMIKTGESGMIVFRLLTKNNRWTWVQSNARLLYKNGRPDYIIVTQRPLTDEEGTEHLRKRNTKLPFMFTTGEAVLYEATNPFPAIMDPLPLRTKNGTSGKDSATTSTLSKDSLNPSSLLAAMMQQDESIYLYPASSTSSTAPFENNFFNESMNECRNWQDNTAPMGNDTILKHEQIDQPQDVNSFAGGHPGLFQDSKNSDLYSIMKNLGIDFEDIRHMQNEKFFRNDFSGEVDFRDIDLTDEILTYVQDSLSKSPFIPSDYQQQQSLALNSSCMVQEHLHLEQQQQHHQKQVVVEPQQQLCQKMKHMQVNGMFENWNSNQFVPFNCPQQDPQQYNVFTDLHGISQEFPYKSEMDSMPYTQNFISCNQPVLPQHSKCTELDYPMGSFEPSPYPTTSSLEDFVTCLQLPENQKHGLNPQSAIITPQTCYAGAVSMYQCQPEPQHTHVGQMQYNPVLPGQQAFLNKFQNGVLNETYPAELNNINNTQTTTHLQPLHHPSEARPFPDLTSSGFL
Chain of Nuclear receptor subfamily 1 group I member 2 (Rattus norvegicus) (Q9R1A7 whole entry, looked up): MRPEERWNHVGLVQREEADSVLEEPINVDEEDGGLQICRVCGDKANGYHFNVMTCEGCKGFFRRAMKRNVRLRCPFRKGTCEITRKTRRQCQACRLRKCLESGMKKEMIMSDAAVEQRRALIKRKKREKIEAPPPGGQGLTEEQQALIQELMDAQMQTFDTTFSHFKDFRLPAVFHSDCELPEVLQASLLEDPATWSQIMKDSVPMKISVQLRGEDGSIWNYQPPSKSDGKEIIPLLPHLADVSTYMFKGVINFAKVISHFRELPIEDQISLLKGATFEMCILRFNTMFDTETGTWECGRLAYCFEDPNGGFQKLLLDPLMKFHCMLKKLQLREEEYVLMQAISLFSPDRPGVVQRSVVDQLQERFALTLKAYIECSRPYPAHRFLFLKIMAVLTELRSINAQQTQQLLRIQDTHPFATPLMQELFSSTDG

Structure (SMILES) | Potency [1] | Potency [2] | outcome [3] | Potency [4] | outcome [5] | Potency [6] | Potency [7] | outcome [8] | Potency [9] | Potency [10] | Potency [11] | Potency [12] | Potency [13] | Potency [14] | Potency [15] | Potency [16] | Potency [17] | max activation [18] | Potency [19] | Potency (Aromatase (Homo sapiens))
CCCCCc1cc(O)c2c(c1)OC(C)(C)[C@@H]1CCC(C)=C[C@@H]21 | inactive | inactive | inactive | inactive | inactive | inactive | inactive | inactive | inactive | inactive | inactive | inactive | inactive | inactive | 9.44 µM (active) | inactive | inactive | -3.2% | inactive | –
COC([CH2][Hg])CNC(=O)c1ccccc1OCC(=O)O (configuration not stated) | – | – | inactive | inactive | inactive | inactive | inactive | inactive | inactive | inactive | inactive | inactive | inactive | inactive | – | inactive | inactive | 7.87% | inactive | inactive
C[C@H]1CC[C@]2(NC1)O[C@H]1C[C@H]3[C@@H]4CC[C@H]5C[C@@H](O[C@@H]6O[C@H](CO)[C@H](O[C@@H]7O[C@H](CO)[C@@H](O)[C@H](O[C@@H]8OC[C@@H](O)[C@H](O)[C@H]8O)[C@H]7O[C@@H]7O[C@H](CO)[C@@H](O)[C@H](O)[C@H]7O)[C@H](O)[C@H]6O)CC[C@]5(C)[C@H]4CC[C@]3(C)[C@H]1[C@@H]2C | 1.33 µM (active) | 7.5 µM (active) | inactive | inactive | inactive | inactive | inactive | inactive | inactive | inactive | inactive | 10.7 µM (active) | – | 5.96 µM (active) | inactive | 5.96 µM (active) | inactive | -24.3% | inactive | 3.35 µM (active)
CC1(C)[C@H](C=C(Cl)Cl)[C@H]1C(=O)OCc1c(F)c(F)cc(F)c1F | inactive | inactive | inactive | inactive | inactive | inactive | inactive | inactive | inactive | inactive | inactive | inactive | inactive | inactive | inactive | inactive | inactive | 4.71% | inactive | inactive
C[N+]1(C)CCCCC1COC(=O)C(O)(c1ccccc1)c1ccccc1 (configuration not stated) | inactive | inactive | inactive | inactive | inactive | inactive | inactive | inactive | inactive | inactive | inactive | inactive | inactive | inactive | inactive | inactive | inactive | 2.59% | inactive | inactive
S=C(S)N1CCNCC1 | inactive | inactive | inactive | inactive | inactive | inactive | inactive | inactive | inactive | inactive | inactive | inactive | inactive | inactive | inactive | inactive | inactive | -2.4% | inactive | inactive
O=c1[nH]cc(N(CCCl)CCCl)c(=O)[nH]1 | inactive | inactive | inactive | inactive | inactive | inactive | inactive | inactive | inactive | inactive | inactive | – | inactive | inactive | inactive | inactive | inactive | -3.28% | inactive | inactive
C=CC[C@]1(O)CC[C@H]2[C@@H]3CCC4=CCCC[C@@H]4[C@H]3CC[C@@]21C | inactive | inactive | inactive | inactive | inactive | inactive | inactive | inactive | inactive | inactive | inactive | inactive | inactive | inactive | inactive | inactive | inactive | 1.23% | inactive | –
C[C@]12CCC(=O)C=C1C=C[C@@H]1[C@@H]2CC[C@@]2(C)[C@H]1CC[C@@]2(O)CCC(=O)O | inactive | inactive | inactive | inactive | inactive | inactive | inactive | inactive | inactive | inactive | inactive | – | inactive | inactive | inactive | inactive | inactive | 4.24% | inactive | inactive
